# This is a sample that favours compounds with a hit; in the whole collection about 5.6% have one here.
# M18AAP inhibitor: PfM18AAP enzyme inhibition; recombinant PfM18AAP, H-Glu-NHMec fluorogenic cleavage; inhibition, % at 7.35 µM; 290,000 compounds, 1.2% hits;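 active = inhibition above the campaign mean inhibition over all tested compounds plus 3 SD, cut at about 28% in these data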;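 note: 0% = plate median of test compound wells and 100% = 2 mM ZnCl2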
# H9c2 protect: protects H9c2 cardiomyocytes from peroxide injury | H2O2 injury protection, ATPLite, 2 h | protection from H2O2 cell death, % at 20 µM | 360,000 compounds, 0.63% hits;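 active = compounds giving at least 50% protection of heart cells from peroxide-induced death in the single-dose screen, raw or plate-pattern-corrected value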;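 note: 0% = DMSO wells with peroxide and 100% = DMSO wells without peroxide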
# PfGluPho inh: PfG6PD (Plasmodium falciparum) enzyme inhibition; inhibition, % at 20 µM; PfGluPho enzyme, NADPH resazurin-diaphorase fluorescence; 350,000 compounds, 0.78% hits;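 active = inhibition reaching at least a set limit at 20 µM in the primary screen, cut at about 59% in these data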;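 note: 0% = DMSO wells with substrate and 100% = DMSO wells lacking glucose-6-phosphate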
# PHOSPHO1 block: blocks human PHOSPHO1 phosphatase activity. inhibition, % at 13.3 µM. Q8TCT1. 290,000 compounds, 1.1% hits. recombinant PHOSPHO1, absorbance phosphatase assay; in the data active = inhibition above about 60%
# Target sequence (Q8TCT1 whole entry, looked up): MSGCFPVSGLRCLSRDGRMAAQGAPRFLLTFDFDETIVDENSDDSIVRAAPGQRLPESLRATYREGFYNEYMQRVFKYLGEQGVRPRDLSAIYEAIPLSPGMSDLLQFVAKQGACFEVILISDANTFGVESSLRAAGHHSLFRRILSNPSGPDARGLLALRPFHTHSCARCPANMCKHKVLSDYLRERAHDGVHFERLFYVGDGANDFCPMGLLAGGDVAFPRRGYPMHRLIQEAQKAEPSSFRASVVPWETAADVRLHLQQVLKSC
# ALR inh: human ALR oxidase inhibition via reduced H2O2; P55789; purified ALR, DTT oxidation, H2O2 HRP-luminol luminescence; inhibition, % (concentration not given with the values); 290,000 compounds, 3.8% hits; AID 485317;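 active = mean replicate inhibition above about 79%, with every replicate also reaching it, limit read from the data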
# Target sequence (P55789 whole entry, looked up): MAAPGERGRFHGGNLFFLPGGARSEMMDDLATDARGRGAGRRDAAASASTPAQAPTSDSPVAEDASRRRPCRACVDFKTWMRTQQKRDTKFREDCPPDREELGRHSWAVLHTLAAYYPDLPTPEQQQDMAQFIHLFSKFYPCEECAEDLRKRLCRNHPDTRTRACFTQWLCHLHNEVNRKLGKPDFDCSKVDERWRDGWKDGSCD
# Numbers without * were called inactive; ? = inconclusive; / = no result given.
SMILES,M18AAP inhibitor,H9c2 protect,PfGluPho inh,PHOSPHO1 block,ALR inh
CCN(CC)c1ccc(/C=N/NC(=O)Nc2nonc2N)cc1,12,-3,1,7,99*
Cc1ccc(NC(=O)c2ccc(=O)[nH]n2)cc1C,6,5,-8,42,-13
N#Cc1cc(-c2ccccc2)oc1/N=C/c1ccccc1O,16,0,10,-34,97*
O=C1CC(c2ccccc2)Sc2nc3ccccc3n21 (configuration not stated),0,-4,-7,16,/
CCOc1cccc(/C=N/NC(=O)c2cccnc2)c1O,15,34,-57,24,?
Cc1[nH]n(C(N)=S)c(=O)c1N=Nc1cc(-c2ccc(Br)cc2)[nH]n1,-7,3,-20,4,99*
Cc1cc2n(n1)C(c1ccc3c(c1)OCO3)Nc1c(C)cccc1-2 (configuration not stated),-9,-5,7,-14,98*
NC(Cc1ccc(C(F)(F)F)cc1)c1csc(Nc2cc(NCc3ccco3)ncn2)n1 (configuration not stated),/,8,/,/,/
COCCn1c(SCC(=O)c2ccccc2)nc2ccccc2c1=O,1,6,-2,-9,97*
CC(C)c1ccc(O)c(C(=O)c2cnn(-c3ccccc3)c2)c1,/,-9,14,/,-2
CCOC(=O)c1c(S(=O)(=O)N2CCN(Cc3ccccc3)CC2)c(C)n(C)c1C,-2,1,-2,40,-6
O=C(c1cccc(NS(=O)(=O)c2ccccc2)c1)N1CCCCC1,/,0,-18,/,-6
COc1ccc(S(=O)(=O)N2CCN=C2SCc2cccc(F)c2)cc1,0,-1,9,61*,-5
C=C(C)C(=O)Nc1ccc(OC(F)(F)C(F)F)c(NC(=O)C(=C)C)c1,2,0,1,-3,-13
Cc1cc(=O)oc2c3c4c(cc12)OCCN4CCC3,6,11,10,-19,97*
COc1ccc(-c2nc(CS(=O)CC(=O)NCCc3ccc(OC)c(OC)c3)c(C)o2)cc1 (configuration not stated),-8,-5,-7,55,98*
COCCNc1nc(Nc2ccc(F)cc2)c2sccc2n1,/,-5,/,/,/
COc1ccc(-c2cc(-c3n[nH]c(=S)n3-c3ccccc3OC)[nH]n2)cc1,3,14,35,67*,88*
O=C(Nc1cccc(NC(=O)c2ccc([N+](=O)[O-])o2)c1)c1ccco1,-3,57*,10,27,/
O=[N+]([O-])c1ccc(CSC2=NCCS2)cc1,4,1,4,14,99*
COc1ccc(N2CCN(c3ncccn3)CC2)cc1,8,6,4,-4,99*
COc1ccc(Cl)cc1NC(=S)N(CCCN1CCOCC1)Cc1cn(C)c2ccccc12,27,-2,55,-4,-7
CCOC(=O)C1C(=O)NC(SCC(=O)OC)=C(C#N)C1c1ccccc1OCC (configuration not stated),13,72*,-12,-3,-18
O=C(NCCC(=O)N1CCN(c2ccccn2)CC1)c1ccc(Cl)cc1,/,-3,-14,/,-9
COc1ccc(NC(=O)CSc2nnc(-c3ccccn3)n2Cc2ccco2)cc1OC,-5,8,-1,25,97*
SMILES,M18AAP inhibitor,H9c2 protect,PfGluPho inh,PHOSPHO1 block,ALR inh
OCCNC(=S)NCCc1ccccc1,0,4,12,-5,-2
COc1cc(NC(=O)CCS(=O)(=O)c2ccc3c(c2)n(C)c(=O)c(=O)n3C)cc(OC)c1,-28,-3,8,-46,-19
CCn1c(=O)cc(SCC(=O)NCc2ccccn2)c2ccccc21,3,6,12,31,98*
FC(F)(F)c1cc(-c2ccccn2)nc2cc(-c3ccccc3)nn12,-13,-7,-3,-1,-10
Oc1ccccc1/C=N/NC(=S)NCCc1ccccc1,29*,12,5,29,11
CC1CN(C(=O)COC(=O)c2ccc(NC(=O)CC#N)cc2)CC(C)O1 (configuration not stated),7,7,-2,48,99*
CN(Cc1ccc2c(c1)CCCN2C)C(=O)[C@H]1O[C@@H](n2ccc(=O)[nH]c2=O)[C@H](O)[C@@H]1O,/,2,/,/,/
O=C(CCNC(=O)c1ccc([N+](=O)[O-])cc1)Nc1cccc(S(=O)(=O)N2CCCCCC2)c1,/,4,-8,/,-1
Cc1ccc(CNC(=O)CN(c2ccc(C(C)C)cc2)S(=O)(=O)c2c(C)noc2C)cc1,-1,-1,4,53,5
Cc1ccc(S(=O)(=O)CCC(=O)OCC(=O)c2cc(C)n(C)c2C)cc1,/,-3,4,/,/
COc1ccc(NC(=O)CSCC(=O)Nc2ccccc2N2CCCCC2)cc1,/,-8,0,/,/
COc1ccc(NC(=O)CN2C(=O)NC(C)(C3CC3)C2=O)c(OC)c1 (configuration not stated),/,15,5,/,2
O=C(C[C@H]1C/C=C\CC[C@H](Cc2ccc(F)cc2)C(=O)O[C@H](c2ccccc2)CNC1=O)N[C@H](CO)Cc1ccccc1,/,90*,0,/,4
O=C1C=C(N2CCOCC2)c2cccc3cccc1c23,/,61*,20,/,/
CC1=C(C(=O)N(C(C)C)C(C)C)CC(CC(=O)NCc2ccco2)C(=O)N1CCCN1CCCC1=O (configuration not stated),/,2,/,/,/
CCCCCCn1c(N2CCCC2)nc2c1c(=O)n(C)c(=O)n2C,-1,11,-10,4,97*
CC1CCN(c2ccc(NC(=O)Cc3ccccc3)cc2)CC1,3,-6,11,41,-9
COC(=O)C1C(=O)C2=C(CC1C)Nc1ccccc1NC2c1ccc(C)s1 (configuration not stated),6,14,18,-5,44
CCCNC(=O)C1(C)CCN(Cc2cc(C(F)(F)F)ccc2Cl)C1 (configuration not stated),/,-4,/,/,/
CC(NC(=O)CNC(=O)c1ccc2c(c1)OCO2)c1ccc(S(N)(=O)=O)cc1 (configuration not stated),/,-1,11,/,44
NC(CCC(=O)NC(CS)C(=O)NCC(=O)O)C(=O)O (configuration not stated),/,3,4,/,/
CCn1c(SCC(=O)Nc2ccc3c(c2)OCCO3)nnc1-c1ccco1,-7,-4,38,-1,-38
CCOC(=O)c1c(N)sc(C(O)(C(F)(F)F)C(F)(F)F)c1-c1ccccc1,-8,4,34,13,/
O=C(Nc1c(C(=O)O)oc2ccc(Br)cc12)c1ccccc1,3,3,-26,-11,95*
COc1ccc(OC)c(-c2csc(NC(=O)CSCc3c(C)noc3C)n2)c1,/,0,11,/,98*
SMILES,M18AAP inhibitor,H9c2 protect,PfGluPho inh,PHOSPHO1 block,ALR inh
O=C(N/N=C/c1ccc(OC(F)F)cc1)c1ccc(Br)cc1,4,3,-9,7,1
Cc1cc(NCC(=O)Nc2ccc(C)c(S(=O)(=O)N3CCOCC3)c2)ccc1Br,/,-7,19,/,/
COc1cc(/C=N/NS(=O)(=O)c2ccc(C)c([N+](=O)[O-])c2)cc([N+](=O)[O-])c1O,9,6,-10,30,93*
O=C(Nn1cnnc1)C1CCCN1S(=O)(=O)c1ccc(F)cc1 (configuration not stated),9,5,-11,14,-7
CCOC(=O)C1CCCN(C2=NC(=O)/C(=C/c3ccc(O)c(OCC)c3)S2)C1 (configuration not stated),0,4,18,7,96*
O=C(c1ccccc1F)N1CCN=C1SCc1cccnc1,-1,2,-4,5,100*

# Source: PubChem BioAssay
